From PubChem BioAssay (NCI)
About 79,000 compounds went through this panel and 15% of them were active in at least one assay; those are over-represented in the sample as a whole. Calls of active or inactive are those of the source. Rule as the data show it: active = growth inhibition above about 70%; inactive = the rest.

Key:
[1] = NCI Yeast Anticancer Drug Screen. Data for the wt1 strain (AID 149);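 also: 0% = growth of vehicle-treated wt1 cultures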; settings: S. cerevisiae wt1 strain (SPY 50644) growth inhibition, stronger effect = higher value
Method in brief: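 wt1 strain grown with compound or vehicle; inhibition taken from the growth difference.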

[2] = NCI Yeast Anticancer Drug Screen. Data for the rad50EPP+ strain (AID 151);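 also: 0% = growth of vehicle-treated control cultures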; settings: S. cerevisiae rad50 mutant strain, stronger effect = higher value
Method in brief: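 Compounds were applied to the rad50EPP+ yeast strain, which bears a defined DNA repair alteration, and growth inhibition was determined relative to vehicle-treated cultures.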

[3] = NCI Yeast Anticancer Drug Screen. Data for the mgt1 strain (AID 153); settings: S. cerevisiae mgt1 mutant growth inhibition, stronger effect = higher value
Method in brief: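 Strain: mgt1 yeast, one of a set carrying defined DNA damage repair or cell cycle control alterations. Compound-treated growth compared with vehicle.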

[4] = NCI Yeast Anticancer Drug Screen. Data for the rad50 strain (AID 155);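 also: 0% = growth of vehicle-only cultures of the same strain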; settings: S. cerevisiae rad50 strain growth inhibition, stronger effect = higher value
Method in brief: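 DNA repair mutant yeast, compound exposure, growth read-out; inhibition is taken relative to vehicle.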

[5] = NCI Yeast Anticancer Drug Screen. Data for the mec2-1 strain (AID 157); settings: S. cerevisiae mec2-1 strain, stronger effect = higher value
Method in brief: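 Strain: mec2-1 (DNA repair/cell cycle alteration). Compound exposure, then growth measured; inhibition expressed relative to vehicle.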

[6] = NCI Yeast Anticancer Drug Screen. Data for the rad14 strain (AID 159);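 also: 0% = growth of vehicle-treated control cultures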; settings: S. cerevisiae rad14 strain growth inhibition, stronger effect = higher value
Method in brief: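 DNA repair-defective yeast, compound-exposed; % growth inhibition derived by comparison with vehicle-treated controls.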

[7] = NCI Yeast Anticancer Drug Screen. Data for the sgs1 mgt1 strain (AID 161);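 also: 0% = growth of cultures given vehicle only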; settings: S. cerevisiae sgs1 mgt1 strain, stronger effect = higher value
Method in brief: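 Genetically altered yeast, compound exposure, growth inhibition relative to vehicle.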

[8] = NCI Yeast Anticancer Drug Screen. Data for the CLN2oe strain (AID 163);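 also: 0% = growth of vehicle-only control cultures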; settings: S. cerevisiae CLN2oe strain, stronger effect = higher value
Method in brief: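 Growth of a genetically modified yeast strain is measured after compound exposure and compared with cultures given vehicle alone.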

[9] = NCI Yeast Anticancer Drug Screen. Data for the cln2 rad14 strain (AID 165);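 also: 0% = growth equal to vehicle treated cultures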; settings: S. cerevisiae cln2 rad14 strain, stronger effect = higher value
Method in brief: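 Compounds are applied to the cln2 rad14 yeast strain, and growth is then compared with that of vehicle-treated cultures to give inhibition.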

[10] = NCI Yeast Anticancer Drug Screen. Data for the bub3 strain (AID 167); settings: S. cerevisiae bub3 mutant strain, stronger effect = higher value
Method in brief: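 In this screen, a yeast mutant lacking normal mitotic checkpoint function is challenged with compound. Relative growth versus vehicle gives the inhibition value.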

[11] = NCI Yeast Anticancer Drug Screen. Data for the wt2 strain (AID 169);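 also: 0% = growth of vehicle-treated yeast cultures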; settings: S. cerevisiae wt2 strain growth inhibition, stronger effect = higher value
Method in brief: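 This strain belongs to a panel of yeast strains with defined genetic alterations in DNA damage repair or cell cycle control. Compounds are applied, and growth inhibition is measured against vehicle-treated cultures.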

[12] = NCI Yeast Anticancer Drug Screen. Data for the mlh1 strain (AID 171);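 also: 0% = growth of vehicle-treated control cultures of the same strain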; settings: S. cerevisiae mlh1 strain growth inhibition, stronger effect = higher value
Method in brief: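 Growth of the mutant yeast strain after compound exposure, expressed as inhibition relative to vehicle-only controls.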

[13] = NCI Yeast Anticancer Drug Screen. Data for the sgs1 strain (AID 173);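 also: 0% = growth of vehicle-only control cultures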; settings: S. cerevisiae sgs1 mutant, stronger effect = higher value
Method in brief: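 Growth of a yeast strain bearing a defined genetic alteration is measured after compound treatment. Inhibition is expressed relative to vehicle-only controls.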

[14] = NCI Yeast Anticancer Drug Screen. Data for the mlh1 rad18 strain (AID 175); settings: S. cerevisiae mlh1 rad18 strain growth inhibition, stronger effect = higher value
Method in brief: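 Read-out is yeast growth inhibition, calculated against vehicle-only controls. The compound was applied to a strain engineered with DNA damage repair alterations.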

[15] = NCI Yeast Anticancer Drug Screen. Data for the rad18 strain (AID 177); settings: S. cerevisiae rad18 mutant growth inhibition, stronger effect = higher value
Method in brief: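 Growth of the mutant yeast strain after compound exposure, normalised to vehicle-only cultures.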

[16] = at 5.0 µM (retest, dose inferred, filed as 0.5)
[17] = at 50.0 µM (retest, dose inferred, filed as 5.0)

Measured: growth inhibition

N#C/C(=C1C=C/C(=N\O)C(Cl)=C\1)c1ccccc1
active: [4]; [17] 76% | [7]; [17] 85% | [10]; [17] 71% | [10]; at 50.0 µM 72.7% | [14]; [17] 87% | [14]; at 50.0 µM 80.7%
inactive: [1]; at 1.2 µM -2% | [1]; at 3.7 µM -5% | [1]; at 11.0 µM 2% | [1]; at 33.0 µM 0% | [1]; at 100.0 µM 3% | [2]; at 1.2 µM 2% | [2]; at 3.7 µM 16% | [2]; at 11.0 µM 26% | [2]; at 33.0 µM 21% | [2]; at 100.0 µM 24% | [3]; at 1.2 µM -3% | [3]; at 3.7 µM 1% | [3]; at 11.0 µM 3% | [3]; at 33.0 µM 5% | [3]; at 100.0 µM 10% | [4]; at 1.2 µM 0% | [4]; at 3.7 µM 3% | [4]; [16] 24% | [4]; at 11.0 µM 8% | [4]; at 33.0 µM 13% | [4]; at 50.0 µM 55.8% | [4]; at 100.0 µM 14% | [5]; at 1.2 µM -1% | [5]; at 3.7 µM 0% | [5]; [16] -11% | [5]; at 11.0 µM 2% | [5]; at 33.0 µM 5% | [5]; [17] 36% | [5]; at 50.0 µM 43% | [5]; at 100.0 µM 14% | [6]; at 1.2 µM 2% | [6]; at 3.7 µM 8% | [6]; at 11.0 µM 15% | [6]; at 33.0 µM 17% | [6]; at 100.0 µM 26% | [7]; [16] 52% | [7]; at 50.0 µM 40.1% | [8]; at 1.2 µM 2% | [8]; at 3.7 µM 3% | [8]; at 11.0 µM 6% | [8]; at 33.0 µM 15% | [8]; at 100.0 µM 13% | [9]; [16] 12% | [9]; [17] 46% | [9]; at 50.0 µM -43.9% | [10]; at 1.2 µM -1% | [10]; at 3.7 µM 2% | [10]; [16] 37% | [10]; at 11.0 µM 4% | [10]; at 33.0 µM 14% | [10]; at 100.0 µM 16% | [11]; at 1.2 µM -13% | [11]; at 3.7 µM -11% | [11]; at 11.0 µM -9% | [11]; at 33.0 µM -9% | [11]; at 100.0 µM -1% | [12]; at 1.2 µM -4% | [12]; at 3.7 µM 4% | [12]; at 11.0 µM 7% | [12]; at 33.0 µM 10% | [12]; at 100.0 µM 23% | [13]; at 1.2 µM -3% | [13]; at 3.7 µM 7% | [13]; at 11.0 µM 6% | [13]; at 33.0 µM 16% | [13]; at 100.0 µM 33% | [14]; [16] 45% | [15]; at 1.2 µM -1% | [15]; at 3.7 µM 1% | [15]; at 11.0 µM -2% | [15]; at 33.0 µM 2% | [15]; at 100.0 µM 13%

Cc1ccc2oc(-c3cccc(N)c3)nc2c1
inactive: [1]; at 1.2 µM 0% | [1]; at 3.7 µM -4% | [1]; at 11.0 µM 2% | [1]; at 33.0 µM 0% | [1]; at 100.0 µM 5% | [2]; at 1.2 µM 1% | [2]; at 3.7 µM 2% | [2]; at 11.0 µM 10% | [2]; at 33.0 µM 23% | [2]; at 100.0 µM 36% | [3]; at 1.2 µM -6% | [3]; at 3.7 µM -13% | [3]; at 11.0 µM -4% | [3]; at 33.0 µM 6% | [3]; at 100.0 µM 24% | [4]; at 1.2 µM -3% | [4]; at 3.7 µM 4% | [4]; [16] -7% | [4]; at 11.0 µM 1% | [4]; at 33.0 µM 12% | [4]; [17] 10% | [4]; at 50.0 µM 17.4% | [4]; at 100.0 µM 29% | [5]; at 1.2 µM -2% | [5]; at 3.7 µM -3% | [5]; [16] -10% | [5]; at 11.0 µM 3% | [5]; at 33.0 µM 3% | [5]; [17] 13% | [5]; at 50.0 µM 3.95% | [5]; at 100.0 µM 8% | [6]; at 1.2 µM 1% | [6]; at 3.7 µM 3% | [6]; at 11.0 µM 9% | [6]; at 33.0 µM 18% | [6]; at 100.0 µM 27% | [7]; [16] 10% | [7]; [17] 48% | [7]; at 50.0 µM -18.8% | [8]; at 1.2 µM -5% | [8]; at 3.7 µM -6% | [8]; at 11.0 µM -4% | [8]; at 33.0 µM 6% | [8]; at 100.0 µM 15% | [9]; [16] -42% | [9]; [17] -2% | [9]; at 50.0 µM 27.5% | [10]; at 1.2 µM -6% | [10]; at 3.7 µM -3% | [10]; [16] 9% | [10]; at 11.0 µM 9% | [10]; at 33.0 µM 23% | [10]; [17] 36% | [10]; at 50.0 µM 23.4% | [10]; at 100.0 µM 35% | [11]; at 1.2 µM -3% | [11]; at 3.7 µM -2% | [11]; at 11.0 µM -2% | [11]; at 33.0 µM 1% | [11]; at 100.0 µM 11% | [12]; at 1.2 µM -4% | [12]; at 3.7 µM 6% | [12]; at 11.0 µM -2% | [12]; at 33.0 µM 2% | [12]; at 100.0 µM 21% | [13]; at 1.2 µM -1% | [13]; at 3.7 µM 0% | [13]; at 11.0 µM 2% | [13]; at 33.0 µM 5% | [13]; at 100.0 µM 10% | [14]; [16] -7% | [14]; [17] 28% | [14]; at 50.0 µM -6% | [15]; at 1.2 µM -2% | [15]; at 3.7 µM -4% | [15]; at 11.0 µM 3% | [15]; at 33.0 µM 17% | [15]; at 100.0 µM 53%
